About 7,900 targets were measured; listed, in parts, are those with a hit and a random draw of the rest. About 0.6% of all pairs of compound and target were hits.
Tests used:
Assay in all cases: log2 fold change, soluble protein after heating vs DMSO (PISA); higher = thermal stabilisation; K562 cells, 10 uM, 30 min; active = over 0.2 and 3.5 SD of the protein, either way, in both replicates (recomputed)
bafetinib = compound: Cc1ccc(NC(=O)c2ccc(CN3CC[C@H](N(C)C)C3)c(C(F)(F)F)c2)cc1Nc1nccc(-c2cncnc2)n1 [bafetinib]
Summary of the method: (§1)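 Thermal stability values are relative to control samples and come from duplicates. They are expressed as log2 fold changes. For measurement, K562 cells (2×10^6 cells/mL) received 10 μM compound for 30 min, and aliquots were heated for 3 min over 48°C-58°C, pooled, and extracted at 4°C in PBS with 0.5% NP-40. Soluble protein, the supernatant after 21,000xg for 90 min, was quantified by TMTpro 16plex LC-MS/MS with equalised channel sums.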

[1] = compound: Cc1cccc(CC(=O)N2CCc3c2ccc(-c2cn(C)c4ncnc(N)c24)c3F)n1
Summary of the method: as §1

nilotinib = compound: Cc1cn(-c2cc(NC(=O)c3ccc(C)c(Nc4nccc(-c5cccnc5)n4)c3)cc(C(F)(F)F)c2)cn1 [nilotinib]
Summary of the method: as §1

[2] = compound: Cc1nc(Nc2n[nH]c3c2CN(C(=O)N[C@H](CN(C)C)c2ccccc2)C3(C)C)c2sccc2n1
Summary of the method: as §1

dasatinib = compound: Cc1nc(Nc2ncc(C(=O)Nc3c(C)cccc3Cl)s2)cc(N2CCN(CCO)CC2)n1 [dasatinib]
Summary of the method: as §1

[3] = compound: Cc1ncc(-c2ccnc(Nc3ccc(S(C)(=O)=O)cc3)n2)n1C(C)C
Summary of the method: as §1

[4] = compound: Cn1cc(-c2ccc3c(c2)CCN3C(=O)Cc2cccc(C(F)(F)F)c2)c2c(N)ncnc21
Summary of the method: as §1

[5] = compound: Cn1cc(-c2ccc3nnc(C(F)(F)c4ccc5ncccc5c4)n3n2)cn1
Summary of the method: as §1

tipifarnib = compound: Cn1cncc1[C@@](N)(c1ccc(Cl)cc1)c1ccc2c(c1)c(-c1cccc(Cl)c1)cc(=O)n2C [tipifarnib]
Summary of the method: as §1

mubritinib = compound: FC(F)(F)c1ccc(/C=C/c2nc(COc3ccc(CCCCn4ccnn4)cc3)co2)cc1 [mubritinib]
Summary of the method: as §1

[6] = compound: NC(=O)Nc1cc(-c2cccc(F)c2)sc1C(=O)N[C@H]1CCCNC1
Summary of the method: as §1

[7] = compound: NC(=O)c1cnc(N[C@@H]2CCCC[C@@H]2N)nc1Nc1cccc(-n2nccn2)c1
Summary of the method: as §1

[8] = compound: NC1(c2ccc(-c3nc4ccn5c(=O)[nH]nc5c4cc3-c3ccccc3)cc2)CCC1
Summary of the method: as §1

[9] = compound: NCC(=O)Nc1ccc(-n2nc(C(F)(F)F)cc2-c2ccc3c(ccc4ccccc43)c2)cc1
Summary of the method: as §1

entinostat = compound: Nc1ccccc1NC(=O)c1ccc(CNC(=O)OCc2cccnc2)cc1 [entinostat]
Summary of the method: as §1

vorinostat = compound: O=C(CCCCCCC(=O)Nc1ccccc1)NO [vorinostat]
Summary of the method: as §1

citarinostat = compound: O=C(CCCCCCNC(=O)c1cnc(N(c2ccccc2)c2ccccc2Cl)nc1)NO [citarinostat]
Summary of the method: as §1

silmitasertib = compound: O=C(O)c1ccc2c(c1)nc(Nc1cccc(Cl)c1)c1ccncc12 [silmitasertib]
Summary of the method: as §1

[10] = compound: O=C1NC(=O)C(c2cnc3ccccn23)=C1c1cn2c3c(cc(F)cc13)CN(C(=O)N1CCCCC1)CC2
Summary of the method: as §1

[11] = compound: c1cc(OCCN2CCCCC2)cc(-c2n[nH]c3ccc(-c4nnc[nH]4)cc23)c1
Summary of the method: as §1

Measured: log2 fold change

RAB9A (UniProt P51151)
UniProt P51151, sequence (P51151 whole entry, looked up): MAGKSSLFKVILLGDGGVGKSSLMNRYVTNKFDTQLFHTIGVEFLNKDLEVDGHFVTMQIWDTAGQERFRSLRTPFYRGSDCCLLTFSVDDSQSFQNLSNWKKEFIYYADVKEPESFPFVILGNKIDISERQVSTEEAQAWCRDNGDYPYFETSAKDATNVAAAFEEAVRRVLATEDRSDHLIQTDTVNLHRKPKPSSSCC
active: [8] -0.229
inactive: bafetinib -0.073 | [1] -0.021 | nilotinib -0.01 | [2] 0.012 | dasatinib 0.002 | [3] 0.002 | [4] 0.104 | [5] 0.001 | tipifarnib 0.001 | mubritinib 0.002 | [6] 0.014 | [7] -0.026 | [9] -0.022 | entinostat 0 | vorinostat 0.035 | citarinostat 0.039 | silmitasertib -0.028 | [10] -0.032 | [11] -0.018

SLC1A3 (UniProt P43003)
UniProt P43003, sequence (P43003 whole entry, looked up): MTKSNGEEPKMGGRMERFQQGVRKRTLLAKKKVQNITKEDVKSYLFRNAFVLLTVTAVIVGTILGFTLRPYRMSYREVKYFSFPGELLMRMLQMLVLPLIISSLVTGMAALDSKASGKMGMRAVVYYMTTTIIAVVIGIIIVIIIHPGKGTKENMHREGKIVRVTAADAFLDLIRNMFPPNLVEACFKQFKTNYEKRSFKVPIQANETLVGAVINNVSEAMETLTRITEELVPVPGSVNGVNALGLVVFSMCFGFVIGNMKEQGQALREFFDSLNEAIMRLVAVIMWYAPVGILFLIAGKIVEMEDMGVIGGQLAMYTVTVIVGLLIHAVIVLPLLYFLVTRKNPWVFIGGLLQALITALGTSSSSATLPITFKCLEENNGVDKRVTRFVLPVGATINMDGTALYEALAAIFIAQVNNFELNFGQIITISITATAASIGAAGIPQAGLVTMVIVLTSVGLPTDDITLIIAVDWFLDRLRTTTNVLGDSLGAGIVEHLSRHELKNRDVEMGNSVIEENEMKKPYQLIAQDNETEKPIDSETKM
inactive: bafetinib -0.051 | [1] 0.013 | nilotinib 0.131 | [2] -0.063 | dasatinib -0.203 | [3] -0.077 | [4] 0.133 | [5] -0.009 | tipifarnib 0.054 | mubritinib 0.096 | [7] 0.237 | [8] 0.103 | [9] -0.055 | vorinostat 0.143 | citarinostat -0.096 | silmitasertib -0.021 | [10] -0.18 | [11] -0.182

RARS (UniProt P54136)
UniProt P54136, sequence (P54136 whole entry, looked up): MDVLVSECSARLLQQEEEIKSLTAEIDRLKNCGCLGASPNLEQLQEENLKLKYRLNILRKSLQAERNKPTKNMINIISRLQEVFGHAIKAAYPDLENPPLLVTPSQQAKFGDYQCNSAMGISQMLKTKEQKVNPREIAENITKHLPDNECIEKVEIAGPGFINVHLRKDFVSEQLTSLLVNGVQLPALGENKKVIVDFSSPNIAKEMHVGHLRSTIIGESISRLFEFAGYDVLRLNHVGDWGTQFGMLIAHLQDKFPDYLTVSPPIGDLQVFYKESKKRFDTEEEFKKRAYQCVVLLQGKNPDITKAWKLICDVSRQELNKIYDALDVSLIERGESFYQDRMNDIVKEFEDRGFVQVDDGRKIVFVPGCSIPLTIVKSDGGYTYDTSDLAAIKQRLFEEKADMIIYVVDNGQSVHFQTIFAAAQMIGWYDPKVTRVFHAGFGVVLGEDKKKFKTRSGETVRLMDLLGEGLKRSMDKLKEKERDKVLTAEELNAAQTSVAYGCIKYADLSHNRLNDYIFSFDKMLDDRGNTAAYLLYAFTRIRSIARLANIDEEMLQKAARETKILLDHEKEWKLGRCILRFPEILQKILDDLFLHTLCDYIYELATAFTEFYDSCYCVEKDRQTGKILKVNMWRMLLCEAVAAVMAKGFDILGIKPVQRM
inactive: bafetinib 0.04 | [1] 0.069 | nilotinib -0.057 | [2] -0.021 | dasatinib -0.071 | [3] 0.053 | [4] -0.08 | [5] -0.125 | tipifarnib -0.117 | mubritinib -0.116 | [6] 0.098 | [7] -0.076 | [8] 0.032 | [9] -0.01 | entinostat 0.041 | vorinostat 0.115 | citarinostat 0.028 | silmitasertib 0.107 | [10] 0.325 | [11] -0.135

RCOR3 isoform 3 (UniProt Q9P2K3)
inactive: bafetinib 0.023 | [1] 0.039 | nilotinib -0.019 | [2] 0.001 | dasatinib -0.09 | [3] -0.022 | [4] -0.056 | [5] 0.006 | tipifarnib -0.119 | mubritinib 0.09 | [6] 0.019 | [7] -0.067 | [8] -0.129 | [9] -0.177 | entinostat 0.1 | vorinostat 0.127 | citarinostat 0.115 | silmitasertib -0.043 | [11] -0.075

ROCK1 (UniProt Q13464)
inactive: bafetinib -0.017 | [1] -0.006 | nilotinib -0.03 | [2] 0.007 | dasatinib -0.028 | [3] 0.034 | [4] -0.006 | [5] 0.01 | tipifarnib -0.037 | mubritinib 0.062 | [7] 0.054 | [8] -0.09 | [9] -0.029 | entinostat -0.002 | vorinostat 0.029 | citarinostat 0.068 | [10] -0.054

RARS2 (UniProt Q5T160)
UniProt Q5T160, sequence (Q5T160 whole entry, looked up): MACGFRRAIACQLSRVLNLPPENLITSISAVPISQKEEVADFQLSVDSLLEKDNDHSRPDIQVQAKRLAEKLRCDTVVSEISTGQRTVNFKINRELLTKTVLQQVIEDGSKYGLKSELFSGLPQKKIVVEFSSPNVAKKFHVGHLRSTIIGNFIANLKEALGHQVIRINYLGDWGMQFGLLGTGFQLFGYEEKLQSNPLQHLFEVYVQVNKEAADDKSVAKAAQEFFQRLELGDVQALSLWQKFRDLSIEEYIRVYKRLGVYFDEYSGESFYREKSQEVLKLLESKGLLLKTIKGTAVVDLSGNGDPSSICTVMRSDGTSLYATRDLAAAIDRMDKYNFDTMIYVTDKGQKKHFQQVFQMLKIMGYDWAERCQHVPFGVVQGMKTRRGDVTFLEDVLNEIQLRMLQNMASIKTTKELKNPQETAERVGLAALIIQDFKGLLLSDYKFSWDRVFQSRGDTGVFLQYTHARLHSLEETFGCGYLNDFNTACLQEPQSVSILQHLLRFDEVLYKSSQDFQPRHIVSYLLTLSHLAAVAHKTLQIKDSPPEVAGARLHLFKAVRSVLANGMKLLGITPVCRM
inactive: bafetinib -0.148 | [1] 0.104 | nilotinib -0.039 | [2] 0.019 | dasatinib -0.023 | [3] -0.006 | [4] 0.061 | [5] 0.012 | tipifarnib -0.008 | mubritinib 0.075 | [6] 0.042 | [7] -0.035 | [8] -0.182 | [9] -0.043 | entinostat 0.03 | vorinostat 0.029 | citarinostat 0.048 | silmitasertib 0.006 | [10] -0.022 | [11] -0.053

SCYL3 isoform 2 (UniProt Q8IZE3)
UniProt Q8IZE3, sequence (Q8IZE3 whole entry, looked up): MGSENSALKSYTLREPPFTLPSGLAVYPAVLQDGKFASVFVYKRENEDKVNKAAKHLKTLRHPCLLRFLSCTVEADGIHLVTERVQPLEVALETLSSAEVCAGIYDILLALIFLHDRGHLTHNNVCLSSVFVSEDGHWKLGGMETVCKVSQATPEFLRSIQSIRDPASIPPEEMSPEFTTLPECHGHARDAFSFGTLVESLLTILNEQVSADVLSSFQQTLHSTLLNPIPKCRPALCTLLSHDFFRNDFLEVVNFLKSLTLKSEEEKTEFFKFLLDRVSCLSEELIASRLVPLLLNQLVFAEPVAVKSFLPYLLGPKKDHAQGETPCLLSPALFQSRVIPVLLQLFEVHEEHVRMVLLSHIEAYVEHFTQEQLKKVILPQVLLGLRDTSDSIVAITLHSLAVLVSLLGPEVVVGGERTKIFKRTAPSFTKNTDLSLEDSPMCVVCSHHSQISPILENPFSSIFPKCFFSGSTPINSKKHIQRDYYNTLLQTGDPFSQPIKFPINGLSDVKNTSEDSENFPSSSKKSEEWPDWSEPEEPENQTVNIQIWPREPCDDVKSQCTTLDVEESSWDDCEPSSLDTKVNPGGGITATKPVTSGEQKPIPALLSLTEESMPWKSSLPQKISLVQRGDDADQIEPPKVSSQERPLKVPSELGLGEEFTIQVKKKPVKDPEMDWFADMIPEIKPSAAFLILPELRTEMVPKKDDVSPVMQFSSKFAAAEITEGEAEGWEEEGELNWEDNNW
inactive: bafetinib -0.056 | [1] -0.017 | nilotinib -0.215 | [2] -0.167 | dasatinib -0.124 | [3] 0.111 | [4] -0.062 | [5] -0.05 | tipifarnib 0.044 | mubritinib 0.032 | [7] 0.001 | [8] -0.185 | [9] -0.055 | vorinostat 0.031 | citarinostat -0.047 | silmitasertib 0.021 | [10] -0.053 | [11] 0.173

RIOK3 (UniProt O14730)
inactive: bafetinib -0.004 | [1] -0.02 | nilotinib -0.017 | [2] 0.06 | dasatinib 0.053 | [3] -0.01 | [4] 0.018 | [5] -0.005 | tipifarnib 0.002 | mubritinib 0.017 | [6] 0.047 | [7] -0.005 | [8] -0.061 | [9] 0.015 | entinostat -0.005 | vorinostat 0.043 | citarinostat 0.036 | silmitasertib -0.011 | [10] 0.057 | [11] -0.046

RNF2 (UniProt Q99496)
UniProt Q99496, sequence (Q99496 whole entry, looked up): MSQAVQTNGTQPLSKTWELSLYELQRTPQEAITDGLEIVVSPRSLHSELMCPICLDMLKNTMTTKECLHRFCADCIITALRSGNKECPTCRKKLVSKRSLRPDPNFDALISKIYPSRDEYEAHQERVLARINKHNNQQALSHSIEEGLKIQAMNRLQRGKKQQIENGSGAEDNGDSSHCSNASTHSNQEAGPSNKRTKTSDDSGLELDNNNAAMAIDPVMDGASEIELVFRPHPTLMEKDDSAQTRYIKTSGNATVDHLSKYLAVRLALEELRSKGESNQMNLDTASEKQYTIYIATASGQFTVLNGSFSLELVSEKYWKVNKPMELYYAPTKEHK
inactive: bafetinib -0.102 | [1] 0.022 | nilotinib 0.065 | [2] -0.214 | dasatinib -0.106 | [3] 0.061 | [4] -0.005 | tipifarnib -0.026 | mubritinib -0.031 | [6] -0.04 | [7] -0.023 | [8] -0.003 | [9] -0.051 | entinostat 0.102 | vorinostat -0.048 | citarinostat 0.054 | silmitasertib 0.003 | [10] -0.014 | [11] -0.102

SACM1L (UniProt Q9NTJ5)
UniProt Q9NTJ5, sequence (Q9NTJ5 whole entry, looked up): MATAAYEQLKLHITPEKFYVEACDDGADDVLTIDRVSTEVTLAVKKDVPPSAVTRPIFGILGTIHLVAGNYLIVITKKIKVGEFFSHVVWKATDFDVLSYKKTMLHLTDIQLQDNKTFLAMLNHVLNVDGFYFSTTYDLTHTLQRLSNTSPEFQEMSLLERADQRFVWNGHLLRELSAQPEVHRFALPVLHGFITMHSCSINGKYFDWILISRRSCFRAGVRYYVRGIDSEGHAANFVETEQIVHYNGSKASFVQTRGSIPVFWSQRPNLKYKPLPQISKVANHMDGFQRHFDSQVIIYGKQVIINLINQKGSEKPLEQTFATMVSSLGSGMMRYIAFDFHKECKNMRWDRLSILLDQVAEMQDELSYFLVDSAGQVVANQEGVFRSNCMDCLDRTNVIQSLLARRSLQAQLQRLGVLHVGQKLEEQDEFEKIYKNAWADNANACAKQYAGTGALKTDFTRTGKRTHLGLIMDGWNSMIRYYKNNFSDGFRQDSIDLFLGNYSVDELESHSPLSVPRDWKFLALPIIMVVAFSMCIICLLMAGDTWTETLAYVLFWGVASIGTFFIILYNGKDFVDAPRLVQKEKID
inactive: bafetinib -0.011 | [1] -0.022 | nilotinib 0.044 | [2] -0.002 | dasatinib 0.012 | [3] 0.012 | [4] -0.009 | [5] 0 | tipifarnib -0.024 | mubritinib -0.002 | [6] -0.045 | [7] 0 | [8] -0.102 | [9] -0.083 | entinostat 0.016 | vorinostat 0.006 | citarinostat 0.044 | silmitasertib 0.034 | [10] -0.068 | [11] -0.017

RBBP6 (UniProt Q7Z6E9)
inactive: bafetinib -0.018 | [1] -0.004 | nilotinib 0 | [2] -0.031 | [3] -0.003 | [4] 0.003 | [5] -0.01 | tipifarnib -0.058 | mubritinib -0.171 | [6] 0.028 | [7] -0.107 | [8] 0.089 | [9] -0.017 | entinostat -0.011 | vorinostat 0.081 | citarinostat 0.099 | silmitasertib 0.207 | [10] 0.112 | [11] -0.013

RBM4 (UniProt Q9BWF3)
UniProt Q9BWF3, sequence (Q9BWF3 whole entry, looked up): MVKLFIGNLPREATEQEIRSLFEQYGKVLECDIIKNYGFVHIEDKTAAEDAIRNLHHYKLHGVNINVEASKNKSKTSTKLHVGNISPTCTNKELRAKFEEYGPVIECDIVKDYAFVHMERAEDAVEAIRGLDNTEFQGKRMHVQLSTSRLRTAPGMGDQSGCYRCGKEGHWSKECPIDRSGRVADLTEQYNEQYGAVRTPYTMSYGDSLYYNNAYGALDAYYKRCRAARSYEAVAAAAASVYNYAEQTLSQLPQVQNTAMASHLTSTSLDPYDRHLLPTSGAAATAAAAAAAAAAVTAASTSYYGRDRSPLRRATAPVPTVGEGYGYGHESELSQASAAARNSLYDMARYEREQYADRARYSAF
inactive: bafetinib -0.049 | [1] -0.01 | nilotinib -0.047 | [2] -0.095 | dasatinib -0.033 | [3] -0.039 | [4] -0.054 | [5] -0.063 | tipifarnib -0.013 | mubritinib -0.082 | [6] 0.015 | [7] -0.031 | [8] -0.017 | [9] -0.033 | entinostat 0.023 | vorinostat 0.06 | citarinostat -0.015 | silmitasertib 0.095 | [10] -0.002 | [11] -0.092

RELA (UniProt Q04206)
UniProt Q04206, sequence (Q04206 whole entry, looked up): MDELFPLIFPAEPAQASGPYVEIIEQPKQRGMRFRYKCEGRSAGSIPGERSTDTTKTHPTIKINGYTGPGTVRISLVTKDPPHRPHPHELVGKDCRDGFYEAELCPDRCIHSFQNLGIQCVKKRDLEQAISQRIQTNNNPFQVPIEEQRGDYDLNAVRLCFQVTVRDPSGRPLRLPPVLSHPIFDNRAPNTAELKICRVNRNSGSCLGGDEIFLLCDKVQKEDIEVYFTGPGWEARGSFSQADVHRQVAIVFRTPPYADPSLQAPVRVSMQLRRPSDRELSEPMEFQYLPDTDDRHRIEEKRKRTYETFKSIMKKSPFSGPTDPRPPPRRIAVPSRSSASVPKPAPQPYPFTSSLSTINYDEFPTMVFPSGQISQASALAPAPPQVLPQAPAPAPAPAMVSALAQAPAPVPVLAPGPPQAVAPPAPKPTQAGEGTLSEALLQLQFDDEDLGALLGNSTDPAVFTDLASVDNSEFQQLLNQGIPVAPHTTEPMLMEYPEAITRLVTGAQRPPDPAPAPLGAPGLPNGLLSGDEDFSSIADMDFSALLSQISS
active: [2] -0.295
inactive: bafetinib -0.04 | [1] 0.006 | nilotinib -0.023 | [3] -0.031 | [4] 0.04 | [5] -0.047 | tipifarnib -0.04 | mubritinib 0.044 | [6] -0.009 | [7] -0.06 | [8] -0.121 | [9] -0.016 | entinostat 0.019 | vorinostat 0.036 | citarinostat 0.079 | silmitasertib -0.029 | [10] -0.017 | [11] -0.002

ROMO1 (UniProt P60602)
UniProt P60602, sequence (P60602 whole entry, looked up): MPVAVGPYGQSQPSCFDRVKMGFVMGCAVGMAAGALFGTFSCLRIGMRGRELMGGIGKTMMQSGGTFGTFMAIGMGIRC
inactive: bafetinib 0.056 | [1] -0.022 | nilotinib -0.001 | [2] 0.027 | dasatinib -0.03 | [3] -0.039 | [4] 0.066 | [5] 0.063 | tipifarnib 0.062 | mubritinib 0.01 | [6] -0.105 | [7] 0.046 | [8] -0.051 | entinostat 0.011 | vorinostat -0.013 | citarinostat 0.072 | silmitasertib 0.032 | [10] 0.062 | [11] -0.042

RNF14 (UniProt Q9UBS8)
inactive: bafetinib -0.033 | [1] 0.05 | nilotinib -0.002 | [2] -0.07 | dasatinib -0.136 | [3] -0.048 | [4] -0.017 | [5] 0.033 | tipifarnib -0.05 | mubritinib 0.017 | [6] -0.016 | [7] -0.054 | [8] -0.157 | [9] 0.008 | entinostat 0.037 | vorinostat 0.021 | citarinostat -0.006 | silmitasertib 0.003 | [10] -0.127 | [11] -0.007

From the supplement of paper PMC10849652
